The list is not random: actives were taken first. Their share in the collection is about 2.6%.
LGR2 antag = Drosophila LGR2 receptor signaling inhibition; HEK293 LGR2, CRE-luciferase, bursicon-stimulated, 4 h; inhibition, % at 9.99 µM; 380,000 tested, 0.35% active;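 active means drop in luminescence signal, shown as inhibition above about 50% in the replicate tests, limit read from the data, passing the limit was not always enough; inconclusive means probably only some replicates passing the limit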;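 further: agonist challenge used bursicon conditioned medium at about half maximal strength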
TROY NFkB inh = inhibitors of TROY-dependent NF-kB signaling | inhibition, % at 10 µM | AID 1347056 | Q293 LMP1-TROYcd NF-kB luciferase reporter, 4 h | 360,000 tested, 0.98% active;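 active means compounds whose plate-normalised and pattern-corrected inhibition of the luciferase reporter signal at the single screening dose is 50% or more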
EWS-Fli block = inhibitors of EWS/Fli oncoprotein transcriptional activity | A673 NR0B1-luciferase reporter, viability-normalised | inhibition, % at 12.6 µM | 350,000 tested, 0.67% active;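 active means mean inhibition of at least 50% after viability correction, with every replicate also passing that limit; inconclusive means mean reaches 50% but only one of two replicates passes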;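 further: firefly luciferase signal divided by Alamar Blue viability fluorescence both relative to DMSO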
CF NFkB inh = cystic fibrosis NF-kB activation inhibition; KKLEB NF-kB-GFP reporter, PAF-induced, GFP fluorescence overnight; 360,000 tested, 0.86% active; AID 588850; inhibition, % at 5 µM;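 active means at least 50% inhibition at 5 µM, scaled per plate between neutral and stimulator controls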;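 further: PAF is a Pseudomonas aeruginosa culture filtrate used as stimulus; plate controls were PAF-stimulated DMSO wells for no effect and unstimulated DMSO wells for full effect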
KKLEB tox = CF airway cell cytotoxicity counter-screen; KKLEB CF airway cells viability, ATPlite luminescence, overnight; stronger effect = lower value; cells stimulated with P. aeruginosa culture filtrate; activity change (cytotoxicity), % at 5 µM; 360,000 tested, 0.36% active; AID 602141;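 active means corrected activity change at or below -50% at 5 µM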
TWEAK-Fn14 inh = TWEAK-Fn14 signaling inhibition | TWEAK-stimulated Fn14 reporter cells, luciferase luminescence, 8 h | 360,000 tested, 2% active | AID 1159606 | inhibition, % at 10 µM; in the data active means inhibition above about 50%
Starred values were filed as active, the others as inactive; u = inconclusive; x = not tested or not shown; ! = not confirmed by another sample.

SMILES	LGR2 antag	TROY NFkB inh	EWS-Fli block	CF NFkB inh	KKLEB tox	TWEAK-Fn14 inh
[O-]/C(=C(\C(=S)Nc1cccc2ccccc12)[n+]1ccccc1)c1ccc2c(c1)OCCO2	x	84*	x	-5	12	104*
CCCCCCCN(C(=O)CCl)c1cccc(C)c1	1	-9	x	78*	-87*	17
COc1ccc(NC(=O)Nc2cc(C)ccn2)cc1	22	-15	24	-2	-8	39
O=C1O[C@H](c2ccccc2)[C@H](c2ccccc2)N2[C@H]1[C@@H](C(=O)N1CCN(c3ncccn3)CC1)[C@]1(C(=O)Nc3ccc(C#CCCO)cc31)[C@H]2c1ccc(OCCO)cc1	x	x	-5	x	x	x
CCOC(=O)c1c(C)[nH]c(C(=O)NNC(=O)c2ccccc2)c1C	x	-25	-26	-16	14	53*
COC(=O)c1nn(-c2ccc(-c3ccccc3)cc2)cc1O	x	47	x	-8	6	81*
COc1cc(OC)cc(C(=O)Nc2ccc(Nc3ccccc3)cc2)c1	-31	-67	-67	-14	12	-18
O=c1oc2ccccc2cc1-c1nc2ccccc2o1	9	0	-44	-14	9	20
CN1C(=O)c2cc(NC(=O)c3cccs3)ccc2OC[C@@H]2O[C@H](CC(=O)NCC(F)(F)F)CC[C@H]21	-9	x	9	x	x	x
CC(C)c1ccc(-n2nc3ccc(N)cc3n2)cc1	x	5	5	-25	-37	51*
CN1C(=O)c2cc(NC(=O)Nc3ccc(Cl)cc3)ccc2OC[C@@H]2O[C@@H](CC(=O)O)CC[C@@H]21	17	x	-17	x	x	x
CCCN(C)C[C@H]1OCCCC[C@H](C)Oc2ccc(NS(=O)(=O)c3ccc(F)cc3)cc2C(=O)N([C@@H](C)CO)C[C@H]1C	0	x	5	x	x	x
CCOC(=O)c1c(C)[nH]c(C(=O)OCC(=O)Nc2sccc2C(N)=O)c1C	71*	64*	-30	-16	-30	84*
Cc1ccccc1-c1ccc2c(c1)O[C@H](CN(C)C(=O)Nc1ccc(C(F)(F)F)cc1)[C@@H](C)CN([C@H](C)CO)S2(=O)=O	14	x	9	x	x	x
Cc1ccccc1-c1nc(C(=O)NCC2CCCO2)cc2c1[nH]c1ccccc12 (stereo not given)	26	-3	17	19	0	54*
CCCSc1ccc2nc(-c3ccccc3)cn2c1	u	78*	x	-10	-70*	97*
O=C(c1ccc2c(c1)OCO2)N1C[C@@H]2N[C@H](C1)C2c1ccc(-c2cccnc2)cc1 (stereo not given in full)	9	x	64*!	x	x	x
O=C(Nc1ccccn1)c1sc2cccc(F)c2c1Cl	15	13	-67	-13	-48	63*
COC(=O)c1ccc2nc(Nc3nc4ccc(F)cc4s3)sc2c1	x	79*	77*	-10	1	92*
C[C@@H]1CN([C@H](C)CO)C(=O)Cc2cc(NC(=O)Nc3ccccc3)ccc2O[C@H]1CN(C)C	5	x	2	x	x	x
Cc1sc2ncnc(N3CCC(C(=O)N(C)CC(=O)Nc4ccccc4Br)CC3)c2c1C	8	30	8	32	-11	51*
COc1ccc2c3c(n(C)c2c1)[C@H](CO)N(C(C)=O)CC31CCN(C(=O)C2CCOCC2)CC1	1	x	-2	x	x	x
CCCN(C)C[C@@H]1Oc2cc(-c3ccc(C#N)cc3)ccc2S(=O)(=O)N([C@@H](C)CO)C[C@@H]1C	3	x	9	x	x	x
Cc1cc(C)c2c(=O)n3c(nc2c1)C(Cc1ccccc1)NC(=O)c1cc2ccccc2cc1-3 (stereo not given)	3	6	14	74*	-63*	-12
C[C@@H]1CN([C@@H](C)CO)C(=O)c2cc(NC(=O)CCCCCC(=O)Nc3ccccc3N)ccc2O[C@@H]1CN(C)S(=O)(=O)c1cn(C)cn1	-5	x	-3	x	x	x
SMILES	LGR2 antag	TROY NFkB inh	EWS-Fli block	CF NFkB inh	KKLEB tox	TWEAK-Fn14 inh
CC1CCCCC1NC(=O)/C(C#N)=C/c1ccccc1F (stereo not given)	38	30	14	26	-14	70*
CC(CCN1CCN(CCO)CC1)c1ccccc1 (stereo not given)	11	13	14	-1	-11	0
COC(=O)C[C@H]1CC[C@H]2[C@H](COc3ccc(NC(=O)c4ccccc4)cc3C(=O)N2C)O1	-7	x	-16	x	x	x
CN(C)C(=O)c1cccc(-c2ccc(C3[C@H]4CNC[C@@H]3N4Cc3nccs3)cc2)c1 (stereo not given in full)	1	x	5	x	x	x
CC(C)NC(=O)N(C)C[C@@H]1Oc2cc(-c3ccccc3)ccc2S(=O)(=O)N([C@H](C)CO)C[C@@H]1C	-2	x	-2	x	x	x
COc1ccc(Cl)cc1S(=O)(=O)N(C)CC(=O)NCc1ccc2c(c1)OCO2	-17	0	-4	-5	5	53*
COc1ccc(-c2cc(=Nc3ccc(C(=O)O)cc3)c3cc(C)ccc3o2)cc1	53*	-17	7	-32	-16	72*
Cc1ccccc1NC(=O)Cn1cnc2c1c(=O)n(C)c(=O)n2C	x	11	x	-8	9	12
Cc1cccc(-c2nc(CSc3nc4c(c(=O)[nH]3)CCC4)c(C)o2)c1	18	51*	16	3	-13	49
CC(C)c1nnc(NC(=O)CCC(=O)N2CCN(Cc3ccc(F)cc3)CC2)s1	1	-7	x	-6	8	-5
O=c1c2cc(F)ccc2sn1-c1ccccc1	-7	-21	9	44	-17	-1
COc1ccccc1NC(=O)/C(=C\c1cccnc1)NC(=O)c1ccc(C)cc1	4	4	-2	-13	0	61*
CC(=O)c1ccc(Nc2cc(C)nc3c(C)cc(C)cc23)cc1	99*	-7	16	-10	-15	-3
C[C@@H]1CN([C@@H](C)CO)C(=O)c2cc(NC(=O)Cc3ccccc3)ccc2O[C@@H](C)CCCCO[C@@H]1CN(C)S(=O)(=O)c1cccs1	8	x	5	x	x	x
CC1(C)CC(=O)C2=C(C1)N=C1c3ccccc3C(=O)C1C2c1ccc(Cl)cc1 (stereo not given)	x	26	x	35	4	66*
C[C@@H]1CN([C@@H](C)CO)C(=O)c2cc(NC(=O)Nc3cccc4ccccc34)ccc2O[C@H]1CN(C)S(=O)(=O)c1cccs1	27	x	-12	x	x	x
O=C(CN1CCN(C(=O)c2ccco2)CC1)Nc1ccc2c(c1)OCCO2	x	53*	x	8	0	64*
Cc1ccc(NC(=O)c2c3c(nc4ccccc24)CCC3)cc1S(=O)(=O)N(C)C	-8	48	10	9	-2	71*
Cc1ccccc1S(=O)(=O)N1[C@H](C#N)[C@H](c2ccc(C#CC3CCCCC3)cc2)[C@H]1CO	76*	x	36	x	x	x
COc1ccc(S(=O)(=O)N2C[C@@H](O)COC[C@H]3O[C@@H](CC(=O)N[C@H]4CCN(Cc5ccccc5)C4)CC[C@@H]32)cc1	32	x	1	x	x	x
Cn1c2ccccc2c(=O)c2cc(C#CC3=CCCCC3)ccc21	9	60*	-34	-36	-2	48
NC(=S)NN=Cc1nccc2c(C(F)(F)F)cccc12	16	13	10	70*	-38	12
COc1cccc(-n2nnnc2SCC(=O)NCc2ccc3c(c2)OCO3)c1	-7	-8	8	-12	15	81*
COc1coc(C(O)CN)cc1=O (stereo not given)	-21	-4	-3	11	-2	-10
